Spn MK inh – S. pneumoniae mevalonate kinase inhibition | inhibition, % at 10 µM | purified MK, PK/LDH-coupled NADH absorbance 340 nm | AID 555 | 65,000 compounds, 0.48% hits;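 active = ranked among the strongest by inhibition in the single 10 µM screen, a fixed top-ranked set picked for dose follow-up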
Autofluor 339 – intrinsic fluorescence of library compounds, ex339/em460 – biochemical, MLSMR library, data from DPM-DC assay, artefact control, profiling panel; compound autofluorescence, ex339/em460 nm, NADH buffer; stronger effect = higher value; 1 = no-compound wells, NADH background; fluorescence fold increase at 10 µM; 65,000 compounds, 5.5% hits; AID 709;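 active = at 10 µM, mean starting fluorescence two-fold or more over control wells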;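 also: signal is the first read of a kinetic run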
PMK inhibit – S. pneumoniae PMK inhibition; 65,000 compounds, 0.49% hits; purified PMK, PK/LDH-coupled NADH absorbance 340 nm; inhibition, % at 10 µM;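 active = top-ranked compounds by inhibition in the single 10 µM screen, taking a fixed number of the strongest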
DPM-DC inhibit – blocks S. pneumoniae diphosphomevalonate decarboxylase; purified DPM-DC, PK/LDH coupled NADH fluorescence; 65,000 compounds, 0.49% hits; calls only at 10 µM;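 active = the 320 compounds with the highest percent inhibition in the single-dose primary screen, excluding strongly autofluorescent ones, cut at about 32% in these data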;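 also: kinetic rate of NADH fluorescence loss reporting ADP formed by the decarboxylase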
A340 absorber – compounds absorbing at 340 nm | compound absorbance at 340 nm, fold over control | fold change at 10 µM | 65,000 tested, under 10 active | AID 708;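 active = at 10 µM dose, initial 340 nm absorbance at least 2 fold that of control wells; inactive = change under 2 fold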;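 also: initial absorbance extrapolated from kinetic A340 decline of NADH oxidation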
NADH enzymes – blocks coupling enzymes of NAD/NADH assays; coupled PK/LDH NADH assays, four targets; IC50, µM (top dose mostly 10 µM); 65,000 compounds, 0.02% hits; AID 774;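 active = single-dose screening hits from any of four coupled enzyme assays that gave an IC50 when retested across doses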;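 also: the DPM-DC format reads NADH fluorescence rather than 340 nm absorbance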
Numbers stand for hits; . = inactive; / = not tested or not shown; + = active, no number; [ ] = remark or other dose. A selection: hits, their analogues and other compounds. The true share with any hit is near 6.8%.

SMILES	Spn MK inh	Autofluor 339	PMK inhibit	DPM-DC inhibit	A340 absorber	NADH enzymes
COc1cccc(-c2nn(C)c3sc(C(=O)NCc4ccco4)cc23)c1	.	3	.	.	.	.
CCN1CCc2c(sc(N)c2C#N)C1	.	.	.	.	.	.
CCCOc1ccc(-c2nnc(-c3ccco3)o2)cc1	.	2.2	.	.	.	.
c1cncc(C(c2nnnn2C2CCCC2)N2CCCC2)c1 (centres undefined)	.	.	25	.	.	.
Cc1nc(NCc2ccco2)c(C#N)c2c1COC(C)(C)C2	.	2.7	.	.	.	.
CN(C)c1ccc(-c2noc(-c3ccccc3O)n2)cc1	.	5.3	.	/	.	.
Cn1c(NCc2c[nH]c3ccccc23)nc2ccccc21	.	.	.	.	.	.
Brc1c(OCCOCCn2cncn2)ccc2ccccc12	.	.	.	.	.	.
O=C(CCCn1c(=O)[nH]c2cc(Cl)ccc2c1=O)NCCCN1CCCC1=O	.	.	.	.	.	.
O=c1oc(-c2ccccc2)nc2c1cnn2-c1ccccc1	.	.	.	.	.	.
Cc1ccc2nc3ccc(N4CCN(C)CC4)nn3c(=O)c2c1	.	2.3	.	.	.	.
CCC(C)NCC(=O)Nc1ccc(-c2nc3cc(NC(=O)CNC(C)CC)ccc3o2)cc1 (centres undefined)	.	3.7	.	/	.	.
CCCN1C(=O)c2cc(C(=O)NCCc3cccc(C)c3)ccc2C1O (centres undefined)	.	.	.	.	.	.
O=C(c1ccco1)N1CCN(c2ncnc3c2[nH]c2ccc(Br)cc23)CC1	.	.	.	.	.	.
O=C(Nc1ccc2nn(-c3ccccc3)nc2c1)c1ccc(Br)o1	.	.	.	+	.	.
c1ccc(Cn2nnc3c(N4CCCCCC4)ncnc32)cc1	.	.	.	.	.	.
COc1ccc(C(=O)c2c[nH]c3ccccc23)cc1	.	.	.	.	.	.
O=c1c(/C=N/O)c(Nc2ccccc2)nc2ccccn12	.	.	.	.	.	.
Cc1cc(C)n(CCCNCC(O)c2ccccc2)n1 (centres undefined)	53.0	.	.	.	.	.
COc1cc(OC)c(OC)cc1/C=N/n1c(C)nnc1C	.	2.16	.	/	.	.
Cc1cc(C)n(C(=O)CSc2nnc(SCC(=O)n3nc(C)cc3C)s2)n1	.	.	.	.	.	.
COc1cccc(-n2nnc3c(=O)n(CC(=O)N4CCC(Cc5ccccc5)CC4)cnc32)c1	.	.	.	.	.	.
CCOC(=O)N1CCN(C(=O)c2ccc3nc4ccsc4c(=O)n3c2)CC1	.	2.2	.	/	.	.
COc1cc(OC)c(-c2nn3c(-c4cccnc4)nnc3s2)cc1OC	.	3.9	.	/	.	.
Clc1ccc2[nH]c3c(NCCN4CCOCC4)ncnc3c2c1	.	.	.	.	.	.
SMILES	Spn MK inh	Autofluor 339	PMK inhibit	DPM-DC inhibit	A340 absorber	NADH enzymes
COc1ccc2nc(NC(=O)C3CCCN3S(=O)(=O)c3ccc(C)cc3)sc2c1 (centres undefined)	.	.	.	.	.	.
CCOC(=O)c1cc(-c2nnc(-c3ccc(Oc4ccccc4)cc3)o2)c(C)nc1C	.	.	.	.	.	.
Cn1c(NC(=O)c2cccs2)c(-c2cccs2)c(=O)c2ccccc21	.	.	.	.	.	.
CCOC(=O)/C=C1\SCC(=O)N1CCOc1cccc(Br)c1	.	.	.	.	.	.
CCc1cc(=O)oc2cc(OCC(=O)O)c(Cl)cc12	.	2.4	.	.	.	.
CCOC(=O)c1c(C)nc2ccccn12	.	.	.	.	.	.
O=C(C1CCCN(Cc2cccnc2)C1)N1CCCCC1 (centres undefined)	45.0	.	.	.	.	.
COc1cc2c(OC)cccc2cc1C(=O)O	.	2.9	.	/	.	.
CCOC(=O)Cc1c(C)c2c(C)nn(-c3ccccc3)c2oc1=O	.	2.3	.	.	.	.
CCN(CC)S(=O)(=O)c1ccc(C(=O)OCC(=O)N2CCN(C(=O)c3ccco3)CC2)cc1	48	.	.	.	.	.
CCOC(=O)c1ccccc1NC1CC(=O)N(c2ccccc2C)C1=O (centres undefined)	.	3.3	.	/	.	.
Cc1cc(Br)ccc1NC(=O)CNC(=O)CN(C)Cc1nc2ccccc2c(=O)[nH]1	.	.	.	.	.	.
CC1(C)Cc2c(C#N)c(OCC(=O)c3ccc(Cl)cc3)nc(-c3ccco3)c2CO1	.	2.1	.	.	.	.
CS(=O)(=O)N1CCCC(C(=O)NCc2cccs2)C1 (centres undefined)	.	.	25	.	.	.
COc1cccc(CC(NC(C)=O)C(=O)NC2CCN(c3nc(C)cc(C)c3C#N)CC2)c1OC (centres undefined)	.	3.02	.	.	.	.
Cc1cc(C)n(CC(O)CN2c3ccccc3Sc3ccccc32)n1 (centres undefined)	.	.	.	.	.	.
Nc1nc2c3ccccc3nc(C3CC3)n2n1	.	.	.	.	.	.
CN1CCN(Cc2c(O)ccc3c(=O)c(Oc4ccccc4Cl)c(C(F)(F)F)oc23)CC1	.	.	.	.	.	.
COc1cc(NC(=O)c2ccco2)c(OC)cc1NC(=O)CCC(=O)Nc1cc(C)ccc1C	.	2.7	.	+	.	.
O=C(O)c1cc(Cl)c2ccccc2c1O	.	3.8	.	/	.	.
COc1ccc(Cn2c(SCC(=O)NCc3ccco3)nc3ccsc3c2=O)cc1	.	.	.	.	.	.
CC1(C)Cc2c(C#N)c(NCc3ccco3)nc(-c3ccco3)c2CO1	.	2.2	.	/	.	.
COc1ccccc1CN(Cc1ccco1)S(=O)(=O)c1ccc(-n2cnnn2)c(OC)c1	.	.	.	.	.	.
Cc1cccc(N(C)S(=O)(=O)c2ccc3[nH]cc(C(=O)N4CCOCC4)c(=O)c3c2)c1	.	2	.	.	.	.
Fc1ccc2[nH]c3c(N4CCN(c5ccccc5)CC4)ncnc3c2c1	.	.	.	.	.	.
SMILES	Spn MK inh	Autofluor 339	PMK inhibit	DPM-DC inhibit	A340 absorber	NADH enzymes
Cc1noc(C)c1CSc1ccc2ccccc2n1	.	.	.	.	.	.
O=C(Nc1ccc2nn(-c3ccccc3)nc2c1)c1ccc2c(c1)OCCO2	.	2.2	.	/	.	.
O=[n+]1c2c(n([O-])c3c1CCCC3)CCCCC2	.	.	.	.	.	.
CCc1ccc(OCc2nnc(SCC(=O)NCc3ccco3)o2)cc1	.	.	26	.	.	.
COC(=O)c1sc2cnccc2c1N	.	5.1	.	/	.	.
CCCN(CCC)c1nc2ccccc2nc1C(C#N)C(=O)OCCOC (centres undefined)	.	.	.	.	.	.
O=C(O)C(Cc1c[nH]c2ccccc12)NS(=O)(=O)c1cccc2nsnc12 (centres undefined)	.	.	.	.	.	.

High-throughput results as filed in PubChem BioAssay.
